PubChem BioAssay AID652040 (Broad Institute, 2013)
Results with a measured potency or affinity are listed apart. The source made the active and inactive calls.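 The calls were made as follows: active = falling luciferase signal whose fitted half-maximal concentration is at most twice the top tested dose; inconclusive = flat inhibition between 30 and 70% or a poor curve fit; inactive = the rest.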

Assay: off-target signal loss in HeLa-CEM21 co-culture – HeLa F-luc CTL cells, cherry-picked, counter-screen for HIV-1 Env fusion inhibitor project, dose response (AID 652040);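 also: 0% = median of neutral control wells and -100% = doxycycline 40 µg/mL wells; more negative values mean stronger loss of luciferase signal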
Conditions: HeLa-F-luc CTL cells with CEM21, firefly luciferase counterscreen; series mostly up to 35 µM; activity change, negative = inhibition: at the top concentration

Row | Compound | activity change, negative = inhibition
1 | CCC(=NCCc1c[nH]c2ccccc12)c1c(O)n(C)c(=O)n(C)c1=O | 45.4% (inactive)
2 | CCC(=NCc1ccc(F)cc1)c1c(O)n(C)c(=O)n(C)c1=O | -4.39% (inactive)
3 | Cn1nc(-c2ccc(OCC(=O)N3CCN(Cc4ccccc4)CC3)cc2)c2ccccc2c1=O | 13.6% (inactive)
